HP1b binding inh – inhibitors of HP1-beta chromodomain binding to methylated histone tails; AlphaScreen HP1-beta / biotin-H3K9me3 peptide binding; 390,000 compounds, 0.56% hits; Potency, µM (titrated, usually from 114 µM), for the others: top-dose activity change, negative = inhibition, most hits filed as inhibitors; P83916; further: nearly all actives have a fitted effect of over 70% in size
Target sequence (P83916 whole entry, looked up): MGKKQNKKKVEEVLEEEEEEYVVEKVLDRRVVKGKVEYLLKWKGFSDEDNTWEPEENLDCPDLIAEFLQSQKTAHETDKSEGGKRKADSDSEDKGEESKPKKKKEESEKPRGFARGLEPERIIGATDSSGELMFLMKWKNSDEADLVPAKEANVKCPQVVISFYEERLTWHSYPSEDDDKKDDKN
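HP1-beta protein (50 nM final) preincubated 30 min at room temperature with biotinylated H3(1-18)K9me3 peptide (50 nM) in PBS pH 7.4, 0.01% Tween-20, then compound added for 30 min. AlphaScreen streptavidin donor/nickel chelate acceptor beads (10 ug/mL final), 30 min dark, luminescence read.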
JMJD2A Tudor – blocks the human JMJD2A Tudor domain; AlphaScreen JMJD2A-Tudor / H3K4me3 peptide binding; O75164; AID 504339; Potency, µM (highest dose often 114 µM), for the others: at the top dose activity change, negative = inhibition, actives largely listed as inhibitors; 390,000 compounds, 4.4% hits; further: on the % scale 0 is the no-effect control and ±100 the full control effect; nearly all actives have a fitted effect of over 50% in size
G9a block – inhibitors of human histone lysine methyltransferase G9a; AID 504332; 350,000 compounds, 8.8% hits; Q96KQ7; Potency, µM (doses to about 102 µM), for inactives: top-dose activity, negative = inhibition, usual class: inhibitors; G9a H3K9 monomethylation, AlphaScreen, 2 h; further: on the % scale 0 is the no-effect control and ±100 the full control effect; nearly all actives have a fitted effect of over 75% in size
Target sequence (Q96KQ7 913-1193 limits assumed): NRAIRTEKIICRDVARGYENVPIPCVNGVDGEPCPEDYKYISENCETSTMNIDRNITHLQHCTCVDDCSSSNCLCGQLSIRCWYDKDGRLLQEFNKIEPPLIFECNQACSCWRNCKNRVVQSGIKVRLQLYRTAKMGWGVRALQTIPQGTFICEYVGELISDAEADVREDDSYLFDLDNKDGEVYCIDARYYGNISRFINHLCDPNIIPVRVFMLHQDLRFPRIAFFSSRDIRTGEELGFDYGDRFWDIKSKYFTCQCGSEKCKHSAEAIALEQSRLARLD
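Step 1: enzyme (final 20 nM) with compound, 15 min RT. Step 2: substrate peptide 500 nM and SAM 20 uM, 2 h RT. Step 3: anti-H3K9me1 antibody and AlphaScreen beads, 10 min, then plate read.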
GLS inh – blocks human kidney-isoform glutaminase activity | O94925 | GLS enzymatic activity, qHTS titration | 410,000 compounds, 0.21% hits | Potency, µM (series often up to 45.5 µM), without a hit: at the top dose activity change, negative = inhibition, hits mostly inhibitors; further: on the % scale 0 is the no-effect control and ±100 the full control effect
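Enzyme dispensed in phosphate buffer (45 mM, pH 8.2, 0.02% Tween-20), compounds pinned in, then 1 mM L-glutamine solution and the glutamate oxidase–HRP–Amplex Red mix added; fluorescence read immediately and again after 30 min at room temperature.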
BAZ2B block – inhibitors of human BAZ2B bromodomain; Potency, µM (titrated, usually from 114 µM), without a hit: at the top dose activity change, negative = inhibition, most hits filed as inhibitors; AlphaScreen BAZ2B-H3K14Ac peptide displacement; 360,000 compounds, 4.4% hits; AID 504333; further: on the % scale 0 is the no-effect control and ±100 the full control effect; nearly all actives have a fitted effect of over 60% in size
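Multi-concentration screen (max 110 uM) measuring displacement of acetylated histone H3 peptide from BAZ2B by AlphaScreen, using 50 nM protein, 50 nM peptide and 10 ug/mL streptavidin donor plus Ni-chelate acceptor beads.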
L3MBTL1 block – L3MBTL1 (human) inhibition | Q9Y468 | AlphaScreen L3MBTL1–H3K9me1 peptide binding | Potency, µM (top dose mostly 57.1 µM), for the others: at the highest dose activity, negative = inhibition, usual class: inhibitors | 230,000 compounds, 0.66% hits | AID 485360; further: on the % scale 0 is the no-effect control and ±100 the full control effect; nearly all actives have a fitted effect of over 60% in size
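AlphaScreen proximity signal between nickel-chelate acceptor and streptavidin donor beads (final 10 ug/mL) reports binding of 50 nM L3MBTL1 to 75 nM biotin-H3 K9me1 peptide; complex incubated with compounds 30 min at room temperature; cefsulodin titration as control.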
Starred values were filed as active, the others as inactive; ? = inconclusive; · = no result shown; ! = not active in a repeat; [ ] = remark or other dose. Most compounds without a hit are left out; they make up all but 10% or so of the library. The call rests on the fitted dose curve; in most records, active means well fitted curve in the direction sought with a large enough effect; inconclusive means small, poorly fitted or top-dose-only effect, or another doubt; inactive means no such curve, though single readings can be large; an effect the other way counts as inactive or inconclusive. Potency means the concentration at half of the fitted maximal effect.

SMILES	HP1b binding inh	JMJD2A Tudor	G9a block	GLS inh	BAZ2B block	L3MBTL1 block
CCOC(=O)c1cc2c(=O)n3ccccc3nc2n(CCCOC)c1=NC(=O)c1cccnc1	·	·	10µM*	·	10%	?
Cc1cc(C(=O)NCC(=O)O)c(C)o1	9%	-17%	-11%	-16%	50µM*	·
CCOc1ccc(CCNC(=O)c2cc(C)nc3c2c(C)nn3-c2cccc(F)c2)cc1	8%	-3%	-1%[59 µM]	1%	15%[57.1 µM]	·
COc1ccc(CCNS(=O)(=O)c2ccc(N3CCCCS3(=O)=O)cc2)cc1	57%	-14%	11%[59 µM]	5%	13%	·
Cc1oc2ncnc(N3CCCCC3)c2c1C(=O)Nc1cccc(Cl)c1C	22%	-17%	-4%[59 µM]	-8%	1%[57.1 µM]	·
CCOc1ccc(NC(=O)CC2C(=O)N(c3ccc(C)cc3)C(=O)N2CCC2=CCCCC2)cc1 (stereo not given)	43%	-16%	-20%[59 µM]	2%	1%	·
COc1cc(C(=O)Nc2c(C(=O)Nc3ccccc3F)oc3ccccc23)cc(OC)c1OC	32%	-14%	14%[59 µM]	3%	-1%	·
COC(=O)c1c(NC(=O)CSc2nnc(-c3ccco3)n2C)sc(C)c1C	?	79µM*	-13%[59 µM]	4%	-9%	-5%
COc1ccc(CCn2c(=N)c(C(=O)NC3CCCCC3)cc3c(=O)n4ccccc4nc32)cc1	30%	8%	3%[0.0925 µM]	0%	-17%	·
Cc1cnc(NC(=O)c2sc3ccccc3c2Cl)s1	26%	-3%	16%	-16%	-1%	-3%
Cc1cc(C)n2c(Nc3cccc(C(F)(F)F)c3)c(-c3ccsc3)nc2n1	24%	2%	-8%[59 µM]	-6%	-2%	·
CC1=C(c2ccc(C(C)C)cc2)S(=O)(=O)NC1=NCc1ccccc1C	23%	-8%	-34%[59 µM]	-4%	2%	·
Fc1ccccc1/C=N/n1cc(-c2ccccc2)[nH]c1=S	12%	13µM*	?	-6%	-24%	·
COC(=O)c1cc(S(=O)(=O)N2CCN(c3ccccc3F)CC2)c[nH]1	57%	-25%	5%[59 µM]	-3%	-10%	·
CCCCn1c(N)c(N(CC)C(=O)c2ccc(C#N)cc2)c(=O)[nH]c1=O	32%	-2%	50µM*	-2%	2%	·
COc1cccc(CN2CCc3nc(Nc4ccc5c(c4)OCCO5)ncc3C2)c1OC	?	56µM*	?	12%	35µM*	·
CC(C)CCN(C(=O)c1ccc(N2CCCC2=O)cc1)c1c(N)n(Cc2ccccc2)c(=O)[nH]c1=O	32%	-7%	-4%	-9%	11%	3%
COc1ccc(C2=CC3=C(Br)C(=O)C(C)(OC(=O)c4ccco4)C(=O)C3=CO2)cc1 (stereo not given)	?	28µM*	?	-14%	45µM*	·
CCn1c(SCC(=O)N2CCOCC2)nc2oc3c(Cl)cc(Cl)cc3c(=O)c2c1=O	·	·	40µM*	·	?	-1%
COc1ccccc1OCCCC(=O)Nc1ccc(N2CCOCC2)cc1	30%	-12%	?	29%	-13%	22%
CC12C=CC(=O)C=C1[C@@H](F)CC1C2C(O)CC2(C)C1CC[C@]2(O)C(=O)CO (stereo not given in full)	·	·	15%[59 µM]	6%	·	·
COC(=O)C1=C(C)N(Cc2ccccc2)C(=NCC(C)C)N[C@H]1c1ccccc1	-7%	-32%	50µM*!	-7%	6%	6%
CC(C)CC(=O)NC(=S)Nc1cc(C(F)(F)F)ccc1N1CCOCC1	18%	-21%	79µM*	5%	10%	1%
COC(=O)c1cc2oc(C)cc2n1CC(=O)Nc1ccc(C)cc1C	25%	-7%	-8%[59 µM]	-1%	-1%	·
O=C(O)C/C=C(\NC(=O)OCc1ccccc1)C(=O)OCc1ccccc1	72%	18%	50µM*	0%	·	·
SMILES	HP1b binding inh	JMJD2A Tudor	G9a block	GLS inh	BAZ2B block	L3MBTL1 block
COc1ccc2oc(=O)c(/C(C)=N/Nc3ccccc3)cc2c1	41%	-23%	13µM*	-6%	·	·
Brc1ccc(CNc2cc3c(cc2Br)OCCO3)cc1	?	?	45µM*	-1%	32µM*	?
Cc1cc(=O)[nH]c2nnc(SCC(N)=O)n12	8%	-13%	6%[59 µM]	-8%	1%	·
COc1ccc(OCCn2nnc3sc4c(c3c2=O)CCCC4)cc1	3%	79µM*	-3%[59 µM]	-10%	50µM*	·
CCc1nn(CC(=O)Nc2ccc(N(CC)CC)cc2C)c(=O)c2cc3sccc3n12	9%	-13%	?	2%	-15%	·
O=C(NCc1ccccc1Br)c1ccc(-n2cnc3cccnc32)cc1	37%	?	-18%[59 µM]	-7%	-32%	·
Cc1cccc(NC(=O)C(=O)N/N=C/c2ccncc2)c1	33%	-10%	?	4%	-10%	3%
Cc1cc(C)cc(-n2c(C)c3c(C)nnc(C)c3c2C)c1	-19%	?	?	-1%	?	0%
COc1ccccc1NC(=O)c1c(C)cc(C)nc1SCC(=O)Nc1ccc(C)cc1	34%	-20%	-6%[59 µM]	10%	-21%	·
O=c1cc(-c2ccc(O)cc2)oc2c(O)c(O)c(O)c(O)c12	?	40µM*	20µM*	11µM*	45µM*	3.2µM*
Cc1ccc(-c2ccc(/C=C/C(=O)c3ccccc3)o2)cc1	-6%	-20%	-19%[59 µM]	-1%	?	-12%
CCn1c(CSCc2ccc(C)cc2)n[nH]c1=S	3%	32µM*	·	-13%	?	-1%
COc1ccc(-c2nc3ccccn3c2Nc2ccccc2C)cc1	?	56µM*	·	·	·	·
Cc1cc(=O)oc2cc(OCC(=O)NCCc3nc4ccccc4[nH]3)ccc12	15%	-13%	50µM*	-5%	3%	·
O=c1c2c([nH]c3ccccc13)C(=C1CCCC1)CC2	24%	-23%	35µM*	-22%	?	?
O=C(CNS(=O)(=O)c1c(Cl)cccc1Cl)OCC(=O)N1CCN(c2ccccc2)CC1	-9%	-24%	56µM*	6%	-31%	-11%
COC(=O)C1=C[C@@H](C(=O)OC)[C@@H]2C3=C(C(=O)[C@@]2(C)NC(=O)c2ccccc2)[C@H](C)[C@@H]2C(=O)N(c4ccccc4)C(=O)[C@@H]2[C@@H]3C1	27%	-22%	·	·	·	·
CCOC(=O)c1cnc(SCC(=O)N2CCN(c3ccccc3)CC2)nc1N	-1%	-17%	35µM*	10%	-18%	-3%
C(=N\Nc1nc(-c2ccccc2)cs1)/c1ccncc1	-5%	?	50µM*	?	?	-8%

Screening results (PubChem BioAssay)
